# The source made the active and inactive calls.
# Tests used:
# [1] = tested on: Plasmodium falciparum Sir2 (PF13_0152, Sir2A); assay: Plasmodium falciparum Sir2A binding compounds – biochemical, small-molecule microarray, 635 nm fluorescence, primary screen (AID 1098); conditions: fluorescence 635 nm, higher = more signal;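 further: score merges spot fluorescence intensity with its signal-to-noise ratio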
# [2] = probe aDKK1 binding to arrayed compounds – biochemical, biotinylated probe, 635/667 nm fluorescence, primary screen (AID 1099); conditions: small-molecule microarray, higher = more signal;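 further: score merges 667nm spot fluorescence with signal to noise across triplicate slides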
# [3] = probe aCHRDL2 binding to arrayed compounds – biochemical, biotinylated probe, 635/667 nm fluorescence, primary screen (AID 1100); conditions: small-molecule microarray, higher = more signal
# [4] = change in splice reporter luminescence, either direction, cell-based, HEK293, spliceosome inhibition project, primary screen (AID 1101); conditions: HEK293 splicing luciferase reporter, 24 h, higher = more signal, called active from +8 up or from −8 down;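 further: HEK293 cells carrying a splicing-competent luciferase reporter gene; test concentration not given here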
# [5] = target: Fibroblast growth factor 10 (Homo sapiens) (UniProt O15520); assay: compounds binding fibroblast growth factor 10 – biochemical, small-molecule microarray, 635 nm fluorescence, primary screen (AID 1102); conditions: FGF10 binding, fluorescence 635 nm, higher = more signal
# Fibroblast growth factor 10 (Homo sapiens), sequence (O15520 whole entry, looked up): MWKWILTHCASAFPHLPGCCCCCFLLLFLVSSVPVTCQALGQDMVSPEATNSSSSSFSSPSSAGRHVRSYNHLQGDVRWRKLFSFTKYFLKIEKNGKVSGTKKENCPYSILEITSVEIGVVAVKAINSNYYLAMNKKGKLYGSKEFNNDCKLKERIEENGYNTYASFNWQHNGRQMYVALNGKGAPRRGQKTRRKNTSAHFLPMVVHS
# [6] = tested on: glycogen synthase kinase-3 (GSK3A per assay name; protocol says GSK3B); assay: compounds binding glycogen synthase kinase-3 – biochemical, small-molecule microarray, 635 nm fluorescence, GSK3A, primary screen (AID 1103); conditions: fluorescence 635 nm, higher = more signal; further: the record names both GSK3A and GSK3B
# [7] = target: Epidermal growth factor receptor (Homo sapiens) (UniProt P00533); assay: compounds binding epidermal growth factor receptor – biochemical, small-molecule microarray, 635 nm fluorescence, primary screen (AID 1104); conditions: EGFR binding, higher = more signal;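 further: score merges 667 nm emission intensity with spot signal to noise over triplicate slides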
# Epidermal growth factor receptor (Homo sapiens), sequence (P00533 whole entry, looked up): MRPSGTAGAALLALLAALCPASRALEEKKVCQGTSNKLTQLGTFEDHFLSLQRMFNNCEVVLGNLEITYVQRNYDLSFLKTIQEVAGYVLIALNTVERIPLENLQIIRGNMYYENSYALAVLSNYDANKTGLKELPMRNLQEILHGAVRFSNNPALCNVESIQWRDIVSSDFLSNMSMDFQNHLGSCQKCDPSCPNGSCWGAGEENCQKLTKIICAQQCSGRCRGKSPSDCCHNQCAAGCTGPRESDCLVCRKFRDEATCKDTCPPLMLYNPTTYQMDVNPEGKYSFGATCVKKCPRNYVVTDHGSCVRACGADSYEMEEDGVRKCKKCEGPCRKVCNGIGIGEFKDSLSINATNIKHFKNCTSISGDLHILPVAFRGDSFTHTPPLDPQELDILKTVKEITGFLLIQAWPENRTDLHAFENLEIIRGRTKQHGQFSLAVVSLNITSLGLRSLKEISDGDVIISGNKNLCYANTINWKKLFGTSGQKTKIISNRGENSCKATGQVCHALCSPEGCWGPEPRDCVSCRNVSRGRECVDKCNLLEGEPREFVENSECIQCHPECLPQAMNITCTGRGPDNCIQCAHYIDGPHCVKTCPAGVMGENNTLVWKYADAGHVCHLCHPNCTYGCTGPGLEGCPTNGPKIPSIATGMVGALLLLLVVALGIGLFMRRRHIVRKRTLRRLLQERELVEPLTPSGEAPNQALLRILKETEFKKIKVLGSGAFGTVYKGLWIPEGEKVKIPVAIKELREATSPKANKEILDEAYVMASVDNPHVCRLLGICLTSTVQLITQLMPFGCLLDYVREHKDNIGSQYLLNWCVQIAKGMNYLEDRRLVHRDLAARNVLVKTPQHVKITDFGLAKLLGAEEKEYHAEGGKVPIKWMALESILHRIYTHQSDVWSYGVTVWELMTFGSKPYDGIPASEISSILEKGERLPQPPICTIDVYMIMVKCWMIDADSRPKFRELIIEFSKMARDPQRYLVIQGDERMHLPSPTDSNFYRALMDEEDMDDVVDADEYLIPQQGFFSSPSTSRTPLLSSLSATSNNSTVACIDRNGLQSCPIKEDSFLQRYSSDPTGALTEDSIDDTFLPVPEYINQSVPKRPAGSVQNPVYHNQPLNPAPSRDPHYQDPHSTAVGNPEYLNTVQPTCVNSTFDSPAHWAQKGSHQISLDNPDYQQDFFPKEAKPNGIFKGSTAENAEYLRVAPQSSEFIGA
# [8] = target: Follistatin-related protein 3 (Homo sapiens) (UniProt O95633); assay: compounds binding follistatin-related protein 3 – biochemical, small-molecule microarray, 635 nm fluorescence, primary screen (AID 1105); conditions: FSTL3 binding, higher = more signal;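 further: score merges emission near 667 nm and signal to noise per printed spot across three slides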
# Follistatin-related protein 3 (Homo sapiens), sequence (O95633 whole entry, looked up): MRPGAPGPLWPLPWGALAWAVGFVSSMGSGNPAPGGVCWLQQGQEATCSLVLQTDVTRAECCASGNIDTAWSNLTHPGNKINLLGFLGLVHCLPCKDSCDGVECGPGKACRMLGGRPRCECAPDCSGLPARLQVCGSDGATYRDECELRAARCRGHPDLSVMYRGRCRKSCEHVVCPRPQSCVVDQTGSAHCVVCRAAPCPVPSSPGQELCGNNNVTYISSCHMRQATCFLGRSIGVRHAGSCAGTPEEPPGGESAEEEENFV
# [9] = target: Dickkopf-related protein 1 (Homo sapiens) (UniProt O94907); assay: small molecules binding DKK1 protein – biochemical, small-molecule microarray, 635 nm fluorescence scan, primary screen (AID 1106); conditions: higher = more signal;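 further: score merges emission near 667 nm with signal to noise over three replicate slides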
# Dickkopf-related protein 1 (Homo sapiens), sequence (O94907 whole entry, looked up): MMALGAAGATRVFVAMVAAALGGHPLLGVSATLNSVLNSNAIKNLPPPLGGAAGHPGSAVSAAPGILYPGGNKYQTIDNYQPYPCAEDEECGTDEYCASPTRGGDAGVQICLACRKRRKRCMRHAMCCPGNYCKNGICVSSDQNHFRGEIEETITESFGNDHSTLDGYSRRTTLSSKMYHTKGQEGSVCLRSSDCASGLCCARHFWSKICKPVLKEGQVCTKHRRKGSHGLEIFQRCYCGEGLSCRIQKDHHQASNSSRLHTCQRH
# [10] = tested on: Inhibin beta A chain (activin A); assay: small molecules binding activin A – biochemical, small-molecule microarray, 635 nm fluorescence scan, primary screen (AID 1107); conditions: INHBA, higher = more signal;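 further: mouse activin A protein probed at 4.33 µg/mL on printed slides; score merges bound-protein fluorescence near 667 nm with spot signal-to-noise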
# [11] = tested on: Human papillomavirus type 1a protein E7 (residues 44-93); assay: small molecules binding HPV E7 44-93 – biochemical, small-molecule microarray, residues 44-93, 635 nm fluorescence, primary screen (AID 1108); conditions: fluorescence 635 nm, higher = more signal;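 further: E7 fragment applied at 1 µg/mL in TBST for 1 h at 4 C; score combines spot fluorescence with its signal to noise ratio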
# [12] = hepatitis C replication reporter changes, two-sided – Huh7 cells, luciferase reporter, HCV replication inhibitor project, primary screen (AID 1109); conditions: Huh7 HCV replicon luciferase reporter, 48 h; higher = more signal;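 further: huh7 hepatoma cells harbouring a luciferase neomycin HCV replicon reporter; luciferase luminescence as measure of HCV replicon replication; test concentration not given here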
# [13] = target: Left-right determination factor 2 (Homo sapiens) (UniProt O00292); assay: small molecules binding LEFTY2 protein – biochemical, small-molecule microarray, 635 nm fluorescence scan, primary screen (AID 1110); conditions: higher = more signal
# Left-right determination factor 2 (Homo sapiens), sequence (O00292 whole entry, looked up): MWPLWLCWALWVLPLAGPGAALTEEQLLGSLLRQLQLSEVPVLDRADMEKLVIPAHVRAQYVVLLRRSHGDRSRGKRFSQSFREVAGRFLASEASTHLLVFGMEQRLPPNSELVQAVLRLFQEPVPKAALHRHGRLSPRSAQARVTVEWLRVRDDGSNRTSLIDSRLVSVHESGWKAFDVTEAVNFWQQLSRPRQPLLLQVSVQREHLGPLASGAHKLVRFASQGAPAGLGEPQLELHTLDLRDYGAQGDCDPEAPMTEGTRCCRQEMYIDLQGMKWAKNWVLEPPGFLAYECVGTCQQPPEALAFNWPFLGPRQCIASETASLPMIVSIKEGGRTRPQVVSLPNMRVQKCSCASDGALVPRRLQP
# [14] = target: Calmodulin-1 (Homo sapiens) (UniProt P0DP23); assay: small molecules binding calmodulin-1 with EGTA – biochemical, small-molecule microarray, Cy5-labelled CALM1, profiling panel (AID 1111); conditions: Cy5-CALM1 binding fluorescence, higher = more signal;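 further: labelled calmodulin applied in Tris saline Tween buffer holding calcium plus EGTA and DTT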
# [15] = target: Calmodulin-1 (Homo sapiens) (UniProt P0DP23); assay: small molecules binding Ca-loaded calmodulin-1 – biochemical, small-molecule microarray, Cy5-labelled CALM1, plus calcium, artefact control for SMM control-protein annotation, profiling panel (AID 1112); conditions: Cy5-CALM1 binding fluorescence, higher = more signal;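 further: score merges spot fluorescence with signal to noise from triplicate slides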
# [16] = probe aWnt5a binding to arrayed compounds – biochemical, biotinylated probe, 635/667 nm fluorescence, primary screen (AID 1113); conditions: small-molecule microarray, higher = more signal;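 further: score merges 667 nm fluorescence intensity with signal-to-noise per printed feature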
# [17] = probe aShh binding to arrayed compounds – biochemical, biotinylated probe, 635/667 nm fluorescence, primary screen (AID 1114); conditions: small-molecule microarray, higher = more signal;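 further: probe is biotin-labelled aShh protein from a stem cell growth factor screen; measures binding of labelled protein to compounds printed on the slide; score merges feature fluorescence at 667 nm with signal-to-noise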
# [18] = probe aNog binding to arrayed compounds – biochemical, biotinylated probe, 635/667 nm fluorescence, primary screen (AID 1115); conditions: small-molecule microarray, higher = more signal;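 further: probe is biotinylated aNog protein used at 0.15 µg/mL for 1 h at 4 C; z-score combines 667 nm fluorescence of each spot with its signal to noise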
# [19] = target: Torsin-1A-interacting protein 1 (Homo sapiens) (UniProt Q5JTV8); assay: compound microarray binding of lysate hLAP1 – cell lysate, small-molecule microarray, COS7 lysate, 635/667 nm fluorescence, primary screen (AID 1116); conditions: 635 nm fluorescence, higher = more signal
# Torsin-1A-interacting protein 1 (Homo sapiens), sequence (Q5JTV8 whole entry, looked up): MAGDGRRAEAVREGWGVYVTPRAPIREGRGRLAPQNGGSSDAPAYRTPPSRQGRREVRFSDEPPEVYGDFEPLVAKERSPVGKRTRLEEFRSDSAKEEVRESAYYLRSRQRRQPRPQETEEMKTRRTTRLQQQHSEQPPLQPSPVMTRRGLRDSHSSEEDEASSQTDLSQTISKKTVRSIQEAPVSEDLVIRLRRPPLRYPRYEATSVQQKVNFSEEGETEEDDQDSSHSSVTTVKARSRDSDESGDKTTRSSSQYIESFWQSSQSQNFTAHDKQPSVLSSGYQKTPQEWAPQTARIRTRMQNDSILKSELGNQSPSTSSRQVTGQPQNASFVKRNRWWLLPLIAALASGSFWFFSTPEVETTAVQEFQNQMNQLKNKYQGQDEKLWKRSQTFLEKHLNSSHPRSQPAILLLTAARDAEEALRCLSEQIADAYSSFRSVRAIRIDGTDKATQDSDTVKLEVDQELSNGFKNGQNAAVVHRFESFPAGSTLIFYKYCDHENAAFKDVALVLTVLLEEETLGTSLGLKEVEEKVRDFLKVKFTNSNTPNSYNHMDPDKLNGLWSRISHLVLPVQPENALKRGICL
# [20] = target: Alpha-bungarotoxin (Bungarus multicinctus) (UniProt P60615); assay: compounds binding labelled alpha-BTX control protein – biochemical, small-molecule microarray, Alexa647 label, 635/667 nm fluorescence, artefact control for SMM control protein annotation, profiling panel (AID 1117); conditions: alpha-BTX-A647 binding fluorescence, higher = more signal
# Alpha-bungarotoxin (Bungarus multicinctus), sequence (P60615 whole entry, looked up): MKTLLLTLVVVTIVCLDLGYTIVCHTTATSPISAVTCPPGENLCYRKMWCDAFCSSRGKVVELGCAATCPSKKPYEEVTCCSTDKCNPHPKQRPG
SMILES,composite z-score [1],composite z-score [2],composite z-score [3],z-score [4],composite z-score [5],composite z-score [6],composite z-score [7],composite z-score [8],composite z-score [9],composite z-score [10],composite z-score [11],z-score [12],composite z-score [13],composite z-score [14],composite z-score [15],composite z-score [16],composite z-score [17],composite z-score [18],composite z-score [19],composite z-score [20]
C=CCC(OC(C)=O)[C@@H]1[C@@H](N(Cc2cc3ccccc3o2)C(=O)c2cccc3ccccc23)c2cc(OCCCO)ccc2N1C(=O)c1ccc(-c2ccccc2)cc1 (stereo not given in full),-0.424,0.365,0.531,-1.82 (inactive),0.0822,-0.34,-0.0077,0.176,-0.0541,0.971,-0.0367,0.0372,-0.126,0.132,0.908,0.0368,-0.0553,-0.219,0.235,0.359
O=C1NC(=O)C2C1C=CC(C(O)c1cccs1)N2Nc1ccc(Cl)cc1Cl (stereo not given),1,0.82,1.03,0.569 (inactive),0.438,-1.21,-0.893,-0.375,-0.456,1.03,-1.16,-0.153,-0.824,0.0484,0.243,-0.212,0.0278,-0.774,1.89,-0.779
CC1(C)[C@@H]2CC(C(O)C3C=CC4C(=O)N(c5ccccc5)C(=O)C4N3Nc3ccc([N+](=O)[O-])cc3)=C[C@H]1C2 (stereo not given in full),0.966,0.217,0.648,-0.547 (inactive),1.11,1.34,0.604,1.38,-0.104,0.482,1.4,-1.56,0.492,1.69,0.691,0.0718,0.0326,0.902,0.561,1.67
C=CCC(OC(C)=O)[C@@H]1[C@@H](N(Cc2ccc(-c3ccccc3)cc2)C(=O)c2ccc(-c3ccccc3)cc2)c2cc(OCCCO)ccc2N1C(=O)Cc1ccc2ccccc2c1 (stereo not given in full),-0.316,-0.108,0.336,-0.412 (inactive),-0.133,-0.0682,0.0825,0.394,0.0989,1.11,0.422,-0.4,0.0959,0.436,0.704,-0.0566,-0.345,0.221,0.359,0.0054
O=C1c2ccccc2[C@](Cc2ccccc2I)(C(=O)NCCN2CCOCC2)[C@H](c2ccc(CO)cc2)N1Cc1ccccc1Cl,1.42,0.964,0.732,-0.0587 (inactive),1.15,1.28,0.629,1.25,0.419,0.605,-0.612,-2.64,0.945,1.51,0.0568,0.0215,-0.0011,-0.474,0.896,1.47
CCC(CC)C(O)C1C=CC2C(=O)NC(=O)C2N1Nc1ccccn1 (stereo not given),0.259,0.572,-0.705,1.17 (inactive),0.269,0.291,0.384,0.584,0.816,1.29,0.365,-0.642,0.255,0.0646,-0.161,-0.0704,-0.217,0.455,0.275,0.512
N#Cc1ccc(NN2C(C(O)C(c3ccccc3)c3ccccc3)C=CC3C(=O)N(c4ccccc4)C(=O)C32)cc1 (stereo not given),0.793,0.609,0.725,-0.327 (inactive),1.2,1.28,-0.0158,0.864,-1.06,0.0017,1.46,-0.734,0.0908,1.87,0.609,0.0768,0.392,1.72,0.307,1.91
C[N+](C)(C)CCCCNC(=O)[C@@H]1C[C@@H]2C(=O)N[C@@H](Cc3ccccc3)C(=O)N2[C@@H]1c1cccc(OCCO)c1,1.32,-0.0907,0.361,-0.379 (inactive),0.849,-0.494,-0.35,0.683,1.49,-0.15,-1.03,-0.759,0.633,-0.985,0.18,-0.178,-0.0146,-0.12,0.0849,-0.671
CC1(C)[C@@H]2CC(C(O)C3C=CC4C(=O)N(Cc5ccccc5)C(=O)C4N3n3cnnc3)=C[C@H]1C2 (stereo not given in full),0.779,0.454,0.355,-0.0958 (inactive),0.801,1.28,0.0902,0.74,0.0252,1.2,1.4,-0.254,0.223,0.549,-0.0552,0.0374,-0.271,-0.0304,0.187,0.6
CCOC(=O)C[C@H]1[C@H](OC(=O)c2ccc(-c3ccccc3)cc2)[C@@H](NC(=O)Cc2ccc(OC)cc2)c2cc(OCCCO)ccc2N1C(=O)c1ccccc1,-0.168,0.18,0.294,0.122 (inactive),0.219,-0.454,-0.165,-0.0876,-0.384,0.407,0.269,-0.898,-0.458,0.211,0.0935,-0.0643,-0.17,-0.306,0.294,0.582
[N-]=[N+]=NCc1ccccc1[C@@H]1OC(c2ccc(OCCCO)cc2)=N[C@]1(Cc1ccccc1)C(N)=O,1.01,0.758,0.864,-1.16 (inactive),1.42,1.3,-0.592,0.881,-0.117,0.857,1.45,-1.3,-0.33,2.2,1.02,-0.0286,0.365,1.14,-0.402,2.14

# From PubChem BioAssay
